S2 tox = reduces viability in counter-screen for ATXN expression inhibitors; S2 cells (HEK-293 line with an ATXN2-luciferase reporter) viability, CellTiter-Fluor protease fluorescence, 24 h; Potency, µM (highest dose often 56.7 µM), usual class: cytotoxic; hit rate 0.49% among 400,000; further: nearly all actives have a fitted effect of over 40% in size
TGFb SMAD3 inh = TGF-b pathway inhibition; HepG2 CAGA-GFP TGF-b/SMAD3 reporter, GFP fluorescence, 18 h; TGF-beta stimulated, 500 pg/mL final; hit rate 1.2% among 410,000; AID 588855; Potency, µM (series often up to 46.1 µM), inactives show at the top dose activity, negative = inhibition, most hits filed as inhibitors; further: on the % scale 0 is the no-effect control and ±100 the full control effect; nearly all actives have a fitted effect of over 65% in size
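Using HEPG2 CAGA-GFP reporter cells at 1000 cells/well, we pinned test compounds, stimulated with recombinant TGF-beta (500 pg/mL final) and measured total well GFP after 18 h.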
HepG2 viability = counter-screen for TGF-b inhibitors: cytotoxicity in HepG2 cells; HepG2 CAGA-GFP viability, ATP luminescence, 18 h; Potency, µM (top dose mostly 46.1 µM), without a hit: at the highest dose activity change, negative = cytotoxicity, actives largely listed as cytotoxic; hit rate 0.76% among 410,000; AID 588856
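HepG2 CAGA-GFP cells (1000/well, DMEM with 1% FBS) received compound, then TGF-beta at 500 pg/mL final, and were incubated 18 hours at 37 degrees C. Viability was read by CellTiter-Glo luminescence. Media-only wells were set as complete cell-killing and DMSO as no toxicity.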
HT1080 IDH1KD tx = HT-1080 IDH1 knockdown cell toxicity (counter line); hit rate 2% among 360,000; AID 686971; HT-1080 IDH1 knockdown viability, ATP luminescence, 48 h; Potency, µM (titrated, usually from 46.1 µM), without a hit: at the highest dose activity, negative = toxicity, most hits filed as cytotoxic;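 further: 0% = DMSO wells and -100% = cell-free medium wells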
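% activity derives from luminescence (CellTiter-Glo), normalised to DMSO and no-cell wells. HT-1080-IDH1KD cells, 750/well, had 48 h compound exposure at 37 °C.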
HT1080NT lethal = kills 2HG-producing HT-1080-NT fibrosarcoma cells | Potency, µM (series often up to 46.1 µM), without a hit: at the highest dose activity, negative = less viability, most hits filed as cytotoxic | hit rate 1.6% among 360,000 | HT-1080-NT fibrosarcoma viability, CellTiter-Glo ATP luminescence, 48 h | AID 686970;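 further: NT is the 2HG producing partner of a matched IDH1 knockdown line; 0% = DMSO-treated cells and -100% = media-only wells without cells; nearly all actives have a fitted effect of over 55% in size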
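Luminescent CellTiter-Glo readout after 48 hours of compound exposure at 37 degrees C defined viability of HT-1080-NT cells. Activity was normalized to DMSO wells and cell-free media wells; concentration-response curves were fitted and assigned curve classes.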
ATXN2 expr inh = reduces ATXN2 reporter expression in HEK-293 cells; Potency, µM (doses to about 57 µM), without a hit: top-dose activity change, negative = inhibition, actives largely listed as inhibitors; hit rate 0.72% among 360,000; HEK-293 ATXN2-luciferase reporter, luminescence, 24 h; further: on the % scale 0 is the no-effect control and ±100 the full control effect; nearly all actives have a fitted effect of over 55% in size
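ATXN2-luciferase reporter cells (luciferase flanked by upstream and downstream ATXN2 gene portions) were treated 24 h at 37 °C with compounds at up to 57 uM. SteadyGlo luminescence gave expression; GF-AFC fluorescence gave viability.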
* hit, by the source's call; i = inactive; ? = inconclusive; · = no result shown; ! = not active in a repeat; [ ] = remark or other dose. Only some compounds are listed: those with a hit (about 3.9% of all), similar ones and a draw of the others. The call rests on the fitted dose curve; in most records, active means well fitted curve in the direction sought with a large enough effect; inconclusive means small, poorly fitted or top-dose-only effect, or another doubt; inactive means no such curve, though single readings can be large; an effect the other way counts as inactive or inconclusive. Potency means the concentration at half of the fitted maximal effect.

SMILES	S2 tox	TGFb SMAD3 inh	HepG2 viability	HT1080 IDH1KD tx	HT1080NT lethal	ATXN2 expr inh
COc1ccc(-c2oc3ccc(N4CCOCC4)cc3c2C#Cc2ccc(N)cc2)cc1	i	?	-6%	23µM*	16µM*	-23%
COc1cccc(NC(=O)CSc2nc(=O)n(Cc3cccnc3)c3c2CCC3)c1	i	-23%	-23%	·	·	-18%
COc1ccc(/C=N/Nc2cc(C)nc(NS(=O)(=O)c3ccc(C)cc3)n2)cc1	i	13µM*	-46%	?	?	-4%
CCOC(=O)[C@]12CCCC=C1N(Cc1cccc3ccccc13)C(=O)[C@H](CC(=O)NCc1cccc(C(F)(F)F)c1)C2	?	·	·	-23%	?	-25%
O=[N+]([O-])c1cccnc1Sc1ccc(F)cc1	i	-13%	7.1µM*	-6%	15%	-13%
CN1C(CSCC(F)(F)F)Nc2cc(Cl)c(S(N)(=O)=O)cc2S1(=O)=O (stereo not given)	i	·	·	·	·	2%
COc1cc(/C=N/NC(=O)c2ccc(Cn3cc([N+](=O)[O-])cn3)o2)cc(Br)c1O	i	16µM*	-82%	-7%	-4%	-3%
CN1c2ccccc2N(C)C1(C)c1ccccc1	i	?	-41%	?	?	-20%
COc1cc(OC)c2c(-c3cccc(-c4cccc(C)c4)c3)cc(=O)oc2c1	i	?	-24%	5.8µM*	?	-19%
O=C(NC1CCOCC1)c1ccc(-c2cc(-c3cn[nH]c3-c3ccccn3)ccn2)cc1	·	·	·	·	·	-26%
CCC(Cn1nnc2ccccc2c1=O)NC(=O)Nc1ccc(C)c(C)c1 (stereo not given)	·	-15%	-6%	·	·	·
C=CCC[C@H](Cc1ccc(F)cc1)C(=O)OC[C@@H](Cc1c[nH]c2ccccc12)NC(=O)[C@H](CC=C)CC(=O)NCCO	?	?	-48%	-2%	-17%	?
CNc1nc(NCC2CCCCC2)c2sccc2n1	·	?	-6%	23µM*	23µM*	?
CCN(CC)c1ccc(NC(=O)c2cnc3c(-c4ccccc4)c(C)nn3c2C)c(C)c1	i	-6%	-28%	·	·	-2%
COc1ccc(CNCCC(c2ccc(OC)cc2)c2ccccc2OC)cc1 (stereo not given)	?	?	11µM*	21µM*	15µM*	-37%
CC(=O)Oc1cc2c(cc1Cl)C1(CC(c3ccccc3Cl)O2)CC(C)(C)NC(=S)N1 (stereo not given)	?	?	-38%	23µM*	16µM*	?
Cc1ccc2oc(-c3ccc(C)c(NC(=O)C(C)(C)Oc4ccc(Cl)cc4)c3)nc2c1	i	41%	14%	·	·	122%
CN1CCN(c2ccc(CNS(=O)(=O)Cc3cccc(C(F)(F)F)c3)cc2)CC1	i	?	-54%	-22%	18µM*	·
CCCN1CCN(CCCNC(=O)c2cc3c(s2)-c2c(C)cccc2OC3)CC1	?	?	11µM*!	18µM*	23µM*	?
Cc1ccc(C2=NN(C(=O)c3ccccc3F)C(c3ccccc3F)C2)cc1 (stereo not given)	i	-12%	-20%	13µM*	13µM*	-34%
O=C(Nc1ccc2c(c1)OCCO2)C(c1ccnc2ccccc12)N1CCN(C/C=C/c2ccccc2)CC1 (stereo not given)	?	?	-38%	15µM*	?	?
CCCCCCC(=O)N(O)C1CC(=O)N(c2ccc(Br)cc2)C1=O (stereo not given)	i	?	-21%	16µM*	?	-21%
Cc1oc2c(c1C(=O)c1ccccc1)C(=O)C(=O)c1ccccc1-2	·	?	4.5µM*	18µM*	18µM*	3.5µM*

Source: PubChem BioAssay (National Center for Advancing Translational Sciences (NCATS))
